Of roughly 7,900 targets only a part is listed; those with a hit were picked by preference. About 0.6% of all pairs of compound and target were hits. Values without a mark were called inactive.

Chain of UniProt P61960 (P61960 whole entry, looked up): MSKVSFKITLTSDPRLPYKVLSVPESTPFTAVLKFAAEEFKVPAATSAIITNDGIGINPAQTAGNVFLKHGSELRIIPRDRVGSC
Chain of UniProt Q12768 (Q12768 whole entry, looked up): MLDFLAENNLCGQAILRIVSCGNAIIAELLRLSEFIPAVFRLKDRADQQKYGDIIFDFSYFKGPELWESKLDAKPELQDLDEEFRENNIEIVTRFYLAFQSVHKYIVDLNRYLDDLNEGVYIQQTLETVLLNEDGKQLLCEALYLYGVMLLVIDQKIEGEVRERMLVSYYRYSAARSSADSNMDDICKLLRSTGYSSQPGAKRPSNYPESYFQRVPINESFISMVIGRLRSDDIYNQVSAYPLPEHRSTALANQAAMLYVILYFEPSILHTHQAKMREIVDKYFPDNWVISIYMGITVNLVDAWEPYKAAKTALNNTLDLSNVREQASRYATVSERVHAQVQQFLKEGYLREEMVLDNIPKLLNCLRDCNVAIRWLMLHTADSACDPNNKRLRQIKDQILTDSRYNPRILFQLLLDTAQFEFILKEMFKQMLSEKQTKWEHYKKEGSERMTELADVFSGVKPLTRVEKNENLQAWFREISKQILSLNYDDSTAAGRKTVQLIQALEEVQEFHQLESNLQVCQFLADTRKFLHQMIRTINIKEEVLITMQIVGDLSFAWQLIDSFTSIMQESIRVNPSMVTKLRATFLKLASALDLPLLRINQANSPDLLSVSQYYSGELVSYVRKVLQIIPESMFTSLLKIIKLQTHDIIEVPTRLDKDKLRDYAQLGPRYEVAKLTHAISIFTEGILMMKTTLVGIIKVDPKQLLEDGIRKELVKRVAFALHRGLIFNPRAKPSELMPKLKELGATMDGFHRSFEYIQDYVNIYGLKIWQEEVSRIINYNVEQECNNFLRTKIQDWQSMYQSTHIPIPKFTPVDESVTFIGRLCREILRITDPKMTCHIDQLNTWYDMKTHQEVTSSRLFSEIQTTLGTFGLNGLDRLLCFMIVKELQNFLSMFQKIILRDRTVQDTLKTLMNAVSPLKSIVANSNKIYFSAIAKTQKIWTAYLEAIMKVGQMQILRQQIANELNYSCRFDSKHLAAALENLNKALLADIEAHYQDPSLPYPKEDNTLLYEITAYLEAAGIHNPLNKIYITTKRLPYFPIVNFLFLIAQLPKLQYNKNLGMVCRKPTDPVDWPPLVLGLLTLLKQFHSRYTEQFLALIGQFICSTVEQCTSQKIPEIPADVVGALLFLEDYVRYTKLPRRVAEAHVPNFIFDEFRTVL
Chain of UniProt Q5VZI3 (Q5VZI3 whole entry, looked up): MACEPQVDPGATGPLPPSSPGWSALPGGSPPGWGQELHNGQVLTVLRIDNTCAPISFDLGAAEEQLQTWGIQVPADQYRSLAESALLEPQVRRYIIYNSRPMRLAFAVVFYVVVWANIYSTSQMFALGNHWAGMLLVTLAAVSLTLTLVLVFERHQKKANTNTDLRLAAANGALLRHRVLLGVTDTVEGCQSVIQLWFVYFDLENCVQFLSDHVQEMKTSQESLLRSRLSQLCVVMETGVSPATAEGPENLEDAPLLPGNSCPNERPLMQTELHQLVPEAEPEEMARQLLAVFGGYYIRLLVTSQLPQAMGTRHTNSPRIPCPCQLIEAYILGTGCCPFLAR
Chain of UniProt A6NIH7 (A6NIH7 whole entry, looked up): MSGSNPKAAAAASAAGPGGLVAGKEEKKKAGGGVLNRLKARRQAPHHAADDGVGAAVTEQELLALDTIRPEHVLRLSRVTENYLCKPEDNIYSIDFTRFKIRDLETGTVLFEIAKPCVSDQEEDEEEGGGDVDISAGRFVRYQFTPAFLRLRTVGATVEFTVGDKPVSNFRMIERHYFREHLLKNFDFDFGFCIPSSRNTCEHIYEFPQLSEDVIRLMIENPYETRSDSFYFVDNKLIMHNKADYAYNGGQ
Chain of UniProt Q9NV66 (Q9NV66 whole entry, looked up): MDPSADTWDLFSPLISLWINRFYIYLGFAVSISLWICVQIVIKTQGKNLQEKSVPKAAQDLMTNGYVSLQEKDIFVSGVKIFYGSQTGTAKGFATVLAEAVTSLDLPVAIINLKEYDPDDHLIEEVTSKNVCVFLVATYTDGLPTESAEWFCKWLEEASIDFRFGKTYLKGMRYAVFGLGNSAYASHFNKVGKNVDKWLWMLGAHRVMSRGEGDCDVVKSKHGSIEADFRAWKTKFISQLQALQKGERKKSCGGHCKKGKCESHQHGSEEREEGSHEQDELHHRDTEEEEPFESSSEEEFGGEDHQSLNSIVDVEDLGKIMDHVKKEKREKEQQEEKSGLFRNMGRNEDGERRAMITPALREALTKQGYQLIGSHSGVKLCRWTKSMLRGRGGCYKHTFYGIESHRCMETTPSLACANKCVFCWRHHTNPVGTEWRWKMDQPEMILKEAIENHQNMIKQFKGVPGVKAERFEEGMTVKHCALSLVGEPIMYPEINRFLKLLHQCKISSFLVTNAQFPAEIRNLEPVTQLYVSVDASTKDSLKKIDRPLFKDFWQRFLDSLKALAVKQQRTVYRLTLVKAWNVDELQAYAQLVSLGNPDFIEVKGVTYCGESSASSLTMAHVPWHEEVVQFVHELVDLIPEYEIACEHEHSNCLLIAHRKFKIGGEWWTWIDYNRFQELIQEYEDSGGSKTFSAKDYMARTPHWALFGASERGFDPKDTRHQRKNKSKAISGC
Chain of UniProt P49754 (P49754 whole entry, looked up): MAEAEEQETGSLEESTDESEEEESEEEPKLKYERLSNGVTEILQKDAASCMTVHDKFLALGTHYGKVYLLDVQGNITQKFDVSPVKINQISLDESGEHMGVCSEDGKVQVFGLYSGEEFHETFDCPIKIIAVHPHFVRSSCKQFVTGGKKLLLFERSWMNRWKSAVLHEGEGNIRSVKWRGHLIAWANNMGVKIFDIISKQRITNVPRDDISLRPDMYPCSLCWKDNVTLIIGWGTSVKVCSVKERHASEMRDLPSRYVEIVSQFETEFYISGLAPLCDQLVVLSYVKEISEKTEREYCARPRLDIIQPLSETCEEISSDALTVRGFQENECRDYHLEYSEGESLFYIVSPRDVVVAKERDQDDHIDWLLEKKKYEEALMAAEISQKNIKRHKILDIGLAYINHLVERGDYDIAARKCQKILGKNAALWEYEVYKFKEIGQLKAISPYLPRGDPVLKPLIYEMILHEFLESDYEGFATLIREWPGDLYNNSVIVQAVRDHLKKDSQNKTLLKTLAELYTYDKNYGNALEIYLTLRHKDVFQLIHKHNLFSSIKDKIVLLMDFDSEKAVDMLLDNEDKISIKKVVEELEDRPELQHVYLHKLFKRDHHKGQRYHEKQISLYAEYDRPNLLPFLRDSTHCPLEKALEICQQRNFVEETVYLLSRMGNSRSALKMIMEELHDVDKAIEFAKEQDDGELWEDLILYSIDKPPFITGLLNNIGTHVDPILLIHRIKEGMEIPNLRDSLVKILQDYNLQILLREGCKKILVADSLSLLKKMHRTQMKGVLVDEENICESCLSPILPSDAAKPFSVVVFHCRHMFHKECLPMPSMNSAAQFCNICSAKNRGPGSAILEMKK
Chain of UniProt Q5U3C3 (Q5U3C3 whole entry, looked up): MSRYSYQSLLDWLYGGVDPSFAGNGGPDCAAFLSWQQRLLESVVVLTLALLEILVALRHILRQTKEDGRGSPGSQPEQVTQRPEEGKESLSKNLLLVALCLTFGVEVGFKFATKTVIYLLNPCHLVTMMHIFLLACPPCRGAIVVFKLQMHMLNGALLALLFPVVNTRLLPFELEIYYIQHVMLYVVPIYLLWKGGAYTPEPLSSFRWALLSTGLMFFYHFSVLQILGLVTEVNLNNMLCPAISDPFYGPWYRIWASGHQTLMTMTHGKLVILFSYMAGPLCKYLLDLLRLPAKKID
Chain of UniProt P12956 (P12956 whole entry, looked up): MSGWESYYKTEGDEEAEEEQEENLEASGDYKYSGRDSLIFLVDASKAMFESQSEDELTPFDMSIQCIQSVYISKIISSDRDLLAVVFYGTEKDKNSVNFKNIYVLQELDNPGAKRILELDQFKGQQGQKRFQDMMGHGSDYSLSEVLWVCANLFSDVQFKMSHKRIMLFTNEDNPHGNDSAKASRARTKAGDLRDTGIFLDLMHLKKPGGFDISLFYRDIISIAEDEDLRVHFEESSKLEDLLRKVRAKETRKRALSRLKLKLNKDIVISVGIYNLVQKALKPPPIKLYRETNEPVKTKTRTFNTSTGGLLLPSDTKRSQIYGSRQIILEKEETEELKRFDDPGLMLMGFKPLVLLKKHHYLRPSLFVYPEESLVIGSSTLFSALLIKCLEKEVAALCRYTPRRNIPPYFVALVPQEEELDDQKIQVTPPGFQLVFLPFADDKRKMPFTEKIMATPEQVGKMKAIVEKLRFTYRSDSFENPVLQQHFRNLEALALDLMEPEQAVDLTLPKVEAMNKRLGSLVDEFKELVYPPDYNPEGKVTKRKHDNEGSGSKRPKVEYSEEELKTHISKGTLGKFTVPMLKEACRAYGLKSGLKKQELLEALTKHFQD
Chain of UniProt Q01081 (Q01081 whole entry, looked up): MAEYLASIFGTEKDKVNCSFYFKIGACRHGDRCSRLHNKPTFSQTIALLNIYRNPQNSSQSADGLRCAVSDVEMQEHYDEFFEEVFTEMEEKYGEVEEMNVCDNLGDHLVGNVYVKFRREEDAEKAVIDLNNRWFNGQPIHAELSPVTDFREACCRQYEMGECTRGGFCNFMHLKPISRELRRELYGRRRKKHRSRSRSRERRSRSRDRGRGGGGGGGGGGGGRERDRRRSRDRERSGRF
Chain of UniProt Q9BXJ8 (Q9BXJ8 whole entry, looked up): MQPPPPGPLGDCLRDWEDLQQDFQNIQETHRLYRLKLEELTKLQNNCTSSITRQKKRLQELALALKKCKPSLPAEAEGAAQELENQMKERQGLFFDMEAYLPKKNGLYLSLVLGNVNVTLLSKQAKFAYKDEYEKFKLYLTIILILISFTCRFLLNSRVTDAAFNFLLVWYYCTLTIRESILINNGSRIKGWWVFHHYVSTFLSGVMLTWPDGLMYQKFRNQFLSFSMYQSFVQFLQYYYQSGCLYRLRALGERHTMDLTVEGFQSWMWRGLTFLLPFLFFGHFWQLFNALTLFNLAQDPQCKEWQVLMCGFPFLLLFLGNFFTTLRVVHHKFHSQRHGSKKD

Compound in the assay: c1cn2cc(-c3ccc4cn[nH]c4c3)nc(Nc3ccc(N4CCOCC4)cc3)c2n1 [entospletinib]
The assay is described as follows: log2 fold change, soluble protein after heating vs DMSO (PISA); higher = thermal stabilisation; K562 cells, 10 uM, 30 min; active = over 0.2 and 3.5 SD of the protein, either way, in both replicates (recomputed). Put shortly: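 K562 cells at 2×10^6 cells/mL were treated for 30 min with 10 μM compound, and aliquots were heated for 3 min over 48°C-58°C before pooling. Extraction used PBS with 0.5% NP-40 at 4°C, and soluble protein was the supernatant after 21,000xg for 90 min, measured by TMTpro 16plex LC-MS/MS with channel sums equalised. Thermal stability values, relative to control samples and from duplicates, are log2 fold changes.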
For TMEM70 (UniProt Q9BUB7), the log2 fold change was -0.009.

For WDR37 isoform 2 (UniProt Q9Y2I8), the log2 fold change was -0.004.

Turning to U2AF1L5 (UniProt P0DN76), the log2 fold change is -0.497.

As for TRAPPC2L (UniProt Q9UL33), the log2 fold change is 0.039.

On to UFM1 (UniProt P61960), for which the log2 fold change is -0.079.

Take TUT4 (UniProt Q5TAX3): the log2 fold change was 0.066.

Turning to TMEM208 (UniProt Q9BTX3), the log2 fold change was -0.062.

In the case of WDR43 (UniProt Q15061), the log2 fold change was -0.048.

VPS33B (UniProt Q9H267): the log2 fold change was 0.008.

As to TMEM223 (UniProt A0PJW6), the log2 fold change is 0.047.

Take TMEM104 (UniProt Q8NE00): the log2 fold change is 0.001.

With TRMT10A (UniProt Q8TBZ6), the log2 fold change is -0.055.

On to TNPO1 (UniProt Q92973), for which the log2 fold change is -0.001.

As for VPS53 isoform 4 (UniProt Q5VIR6), the log2 fold change is 0.003.

Take VARS2, A0A0G2JL52: the log2 fold change is -0.03.

VTI1B (UniProt Q9UEU0): the log2 fold change was 0.082.

Regarding UFD1 isoform 1 (UniProt Q92890), the log2 fold change was -0.047.

Regarding WASHC5 (UniProt Q12768), the log2 fold change was -0.041.

Take UBA6: the log2 fold change is 0.014.

As to UNC119B (UniProt A6NIH7), the log2 fold change is -0.055.

TXNRD1 isoform 7 (UniProt Q16881): the log2 fold change was 0.04.

For the target TMEM268 isoform 3 (UniProt Q5VZI3), the log2 fold change was -0.054.

Turning to VRK1 (UniProt Q99986), the log2 fold change was -0.149.

As to XRCC6 (UniProt P12956), the log2 fold change is 0.

Take TMEM106B (UniProt Q9NUM4): the log2 fold change is -0.049.

Take TMEM63B (UniProt Q5T3F8): the log2 fold change was 0.011.

For VPS41 (UniProt P49754), the log2 fold change is 0.017.

Regarding TMEM120A (UniProt Q9BXJ8), the log2 fold change was -0.404 (active).

As for UBE2E3 (UniProt Q969T4), the log2 fold change was -0.002.

With TMEM179B (UniProt Q7Z7N9), the log2 fold change is 0.098.

With UGGT1 (UniProt Q9NYU2), the log2 fold change was -0.018.

On to TXNL1 (UniProt O43396), for which the log2 fold change was 0.034.

For the target UFM1 isoform 2 (UniProt P61960), the log2 fold change was 0.079.

As for VAMP7 (UniProt P51809), the log2 fold change is -0.032.

With VWA8 (UniProt A3KMH1), the log2 fold change is -0.03.

As for VPS28 (UniProt Q9UK41), the log2 fold change is -0.039.

U2AF1 isoform 2 (UniProt Q01081): the log2 fold change is -0.052.

Consider TYW1 (UniProt Q9NV66), for which the log2 fold change is 0.003.

For TMEM164 (UniProt Q5U3C3), the log2 fold change is 0.007.

For WASHC2C, A0A096LPC5, the log2 fold change was 0.085.

Source of the values: the supplement of paper PMC10849652.
